Bioassay records (PubChem)
Vaccinia Venus: inhibitors of vaccinia virus (Venus reporter); hit rate 0.46% among 330,000; Potency, µM (top dose mostly 36.5 µM), without a hit: at the top dose activity change, negative = inhibition, hits mostly inhibitors; Vaccinia virus Venus reporter expression, fluorescence; calls by dose curve; tested in A549 cells; also: % is scaled to controls: 0 for no effect and ±100 for the full control effect; nearly all actives have a fitted effect of over 30% in size
Pf growth 96h: inhibits malaria parasite growth, 96 h; P. falciparum luciferase reporter growth, 96 h; Potency, µM (highest dose often 28.7 µM), without a hit: at the top dose activity change, negative = inhibition, actives largely listed as inhibitors; hit rate 6.9% among 320,000; AID 504834; also: % is scaled to controls: 0 for no effect and ±100 for the full control effect
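Parasite growth measured via integrated firefly luciferase reporter in P. falciparum. Infected erythrocytes at 2% hematocrit, 0.05% parasitemia final were treated 96 hours at 37 C under 5% CO2, and luminescence was read.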
NS1 function inh: inhibitors of influenza NS1 protein function. Potency, µM (highest dose often 46.1 µM), for the others: at the highest dose activity, positive = more growth. hit rate 0.4% among 270,000. AID 2326; calls by dose curve; also: actives are rising curves; nearly all actives have a fitted effect of over 50% in size
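S. cerevisiae expressing influenza A NS1, grown in glucose, washed, then diluted 1:100 into pH 6.0 -URA galactose medium with 23 nl compound. Growth recovery read as OD600; NS1-free strain serves as control.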
Pf growth 48h: P. falciparum growth inhibition at 48 hours (one generation). Potency, µM (doses to about 28.7 µM), without a hit: at the top dose activity change, negative = inhibition, most hits filed as inhibitors. hit rate 5.9% among 310,000. P. falciparum luciferase growth in erythrocytes, 48 h; also: % is scaled to controls: 0 for no effect and ±100 for the full control effect
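First compound was added to culture medium, then infected red cells at 0.1% parasitemia and 2% hematocrit (final). After incubation at 37 C under 5% CO2, luciferase detection reagent was dispensed and light output recorded.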
VACV mCherry inh: inhibitors of vaccinia virus infection (mCherry reporter signal) | Vaccinia virus mCherry reporter infection, fluorescence | Potency, µM (doses to about 36.5 µM), inactives show at the top dose activity change, negative = inhibition, hits mostly inhibitors | hit rate 0.63% among 310,000; calls by dose curve; tested in A549 cells; also: % is scaled to controls: 0 for no effect and ±100 for the full control effect; nearly all actives have a fitted effect of over 35% in size
HCV inh: blocks hepatitis C virus; hit rate 3.4% among 340,000; Huh7.5.1 HCVcc-Cre infection, luciferase reporter, 44 h; AID 651820; Potency, µM (highest dose often 41.8 µM), for inactives: at the top dose activity change, negative = inhibition, most hits filed as inhibitors; also: % is scaled to controls: 0 for no effect and ±100 for the full control effect
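1,000 cells/well; 4 h culture; + compound; + HCVcc-Cre (~0.5 moi); 44 h; luciferase substrate, RT 15 min; read 15 sec.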
HCV confirm: HCV inhibition, cherry-pick confirmation | shares compounds with HCV inh | HCVcc-Cre infectious virus cell assay, luciferase, inhibition | Potency, µM (highest dose often 41.8 µM), for the others: top-dose activity, negative = inhibition, most hits filed as inhibitors | hit rate 78% among 640; also: nearly all actives have a fitted effect of over 80% in size
HCV cytotox: counter-screen for HCV inhibitors: host cell cytotoxicity | shares compounds with HCV inh | HCV host cell line cytotoxicity counterscreen | Potency, µM (titrated, usually from 41.8 µM), for inactives: at the highest dose activity change, negative = cytotoxicity, most hits filed as inhibitors | hit rate 22% among 640 | AID 720576;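 also: 44 h compound exposure; % is scaled to controls: 0 for no effect and ±100 for the full control effect; nearly all actives have a fitted effect of over 55% in size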
* marks the source's active call; other numbers are inactive results; i = inactive; ? = inconclusive; . = no result given; [ ] = remark or other dose. Only some compounds are listed: those with a hit (about 11% of all), similar ones and a draw of the others. Unless noted, calls follow the shape of the dose curve; as a rule, active = well fitted curve in the direction sought with a large enough effect; inconclusive = small, poorly fitted or top-dose-only effect, or another doubt; inactive = no such curve, though single readings can be large; an effect the other way counts as inactive or inconclusive. Potency is read from the fitted curve at half-maximal effect.

SMILES | Vaccinia Venus | Pf growth 96h | NS1 function inh | Pf growth 48h | VACV mCherry inh | HCV inh | HCV confirm | HCV cytotox
CCOc1ccc2nc(NC(=O)C3CCN(C(=O)c4ccco4)CC3)sc2c1 | -23% | 73% | 8% | -13% | -27% | -29% | . | .
C=CC[C@H](CC(=O)N(CCO)Cc1ccccc1)C(=O)NCCOC(=O)[C@@H](CC=C)Cc1ccc(F)cc1 | -22% | . | . | . | -8% | ? | . | .
CCOC(=O)[C@@H]1[C@H]2COc3cc(OC)ccc3[C@H]2N2C(=O)N(c3cccc(Cl)c3)C(=O)[C@]12C | -10% | ? | 21% | ? | -3% | -11% | . | .
COc1ccc2nc(C)c3cc(C)oc3c2c1 | -7% | . | -4% | 12% | -13% | 8.9µM* | 22µM* | 32%
COc1cc(OC)cc(C(=O)NCCc2cnc[nH]2)c1 | . | 0% | 2% | 17% | . | 9% | . | .
COc1ccccc1CCC(=O)OCC(=O)Nc1ccc(C)c(S(=O)(=O)N2CCCCC2)c1 | -5% | ? | . | -11% | -15% | 32% | . | .
Cc1cc(NC(=S)N(CCN2CCCCC2)Cc2ccco2)ccc1Cl | -20% | ? | 9% | ? | -23% | 8.9µM* | 25µM* | -14%
COc1ccc([N+](=O)[O-])cc1NC(=O)CSc1ccc2ccccc2c1 | -2% | ? | 3% | -6% | -14% | ? | 13µM* | ?
COc1ccccc1NS(=O)(=O)c1cc(C(=O)NC2CCN(Cc3ccccc3)CC2)ccc1C | . | . | . | . | . | 5.6µM* | 2.8µM* | 2.2µM*
CCC(CCC(C)C1CCC2C3CCC4CC(O)CC[C@@]4(C)C3CC[C@@]12C)C(C)C (stereo partly specified) | -1% | . | . | . | -8% | . | . | .
CCCCn1c(SCn2nnc3ccccc3c2=O)nc2cc(S(N)(=O)=O)ccc21 | -23% | . | 1% | ? | -16% | ? | 0.0011µM* | -3%
COc1ccc(-c2[nH]nc3c2C(c2ccccc2OC(=O)N2CCOCC2)C(C#N)=C(N)O3)cc1 (stereo unspecified) | . | 30% | -72% | ? | . | 11% | . | .
Cc1cccc(CN2C(=O)N/C(=C/c3cc(C)n(-c4cc(C)ccn4)c3C)C2=O)c1 | -10% | . | 13% | 12µM* | . | 1.8µM* | 16µM* | 8%
CC1(c2ccc3ccccc3c2)NC(=O)N(CC(=O)N2CCN(Cc3ccccc3)CC2)C1=O (stereo unspecified) | . | ? | . | ? | . | 3.2µM* | 0.89µM* | 3.1µM*
C/C(=N\NC(=S)Nc1cc(S(=O)(=O)N2CCOCC2)ccc1Cl)c1ccccc1F | -27% | -24% | ? | 77% | -37% | ? | 22µM* | ?
Cc1cccc(N(Cc2ccccc2)C(=O)CN2C(=O)NC3(CCCC3)C2=O)c1 | . | ? | . | ? | . | -10% | . | .
O=C(N/N=C1\CCCc2c1[nH]c1ccc(Cl)cc21)c1ccncc1 | . | 5% | 2% | 47% | . | 3.2µM* | 8.9µM* | ?
Cc1cccc(NC(=O)Cn2nnc3sc4c(c3c2=O)CC(C)(C)OC4)c1 | -6% | -10% | -3% | 4% | -14% | ? | . | .
CCCCCNC(=O)c1cn(CC)c2cc(N3CCN(C)CC3)c(F)cc2c1=O | ? | 15µM* | -2% | ? | ? | ? | 14µM* | -28%
COC(=O)c1c(-c2c(Cl)cccc2Cl)noc1C(=O)NNC(=O)N(C)C | -6%[7.34 µM] | 37% | 4% | 26% | i[7.34 µM] | 9% | . | .
O=C(NCC1CCCO1)c1cc2c([nH]c3ccccc32)c(-c2cccc(Br)c2)n1 (stereo unspecified) | ? | 3.7µM* | -21% | ? | ? | 2µM* | 14µM* | 37%
Cn1c(=O)c2c(nc(CN3CCN(c4ccccc4)CC3)n2Cc2ccccc2F)n(C)c1=O | . | . | -7% | -17% | . | . | . | .
Cc1cc(C)n(-c2ccc(C(=O)Nc3ccc4c(c3)OCCO4)cc2)n1 | -27% | -3% | -41% | 31% | . | ? | ? | -29%
COC(=O)c1c(NC(C)=O)sc2c1CCCC2 | -26% | ? | -99% | -8% | . | ? | . | .
C#CCN1C=CC(=O)[C@@H](OC(=O)Nc2ccc(Cl)cc2)[C@H]1c1ccccc1Br | -6% | . | . | . | -6% | 8.9µM* | ? | 1%
SMILES | Vaccinia Venus | Pf growth 96h | NS1 function inh | Pf growth 48h | VACV mCherry inh | HCV inh | HCV confirm | HCV cytotox
COc1cc(C)ccc1N(CCCN1C(=O)c2cccc3cccc(c23)C1=O)C(=O)c1cccs1 | -21% | 9.3µM* | ? | ? | -27% | 5.6µM* | 13µM* | 36%
CCCCCOC(=O)CSc1nc2c(c(=O)[nH]c(=O)n2C)n1Cc1ccc(Cl)cc1 | 17% | -9% | ? | ? | -13% | 2.8µM* | 5.6µM* | 20%
CCc1cccc(NC(=O)C2CCN(S(=O)(=O)c3cccs3)CC2)c1 | -18% | . | -6% | -6% | i | ? | . | .
CCN(CC)C(=O)CSc1nc2ccccc2c(=O)n1CC | -14% | ? | -13% | . | . | -7% | . | .
COc1ccc(C[C@H]2NC[C@H](O)[C@H]2OC(C)=O)cc1 | 0.89µM* | . | . | . | 0.45µM* | ? | 7µM* | -12%
CCn1c(SCC(=O)N2CCCCC2)nc2c1c(=O)n(C)c(=O)n2C | 9% | 30% | -3% | -4% | 2% | -7% | . | .
N#CCC(=O)N1CC2(CC(c3cccc(NC(=O)COc4ccc(Cl)cc4)c3)=NO2)C[C@@H]1C(N)=O (stereo partly specified) | -3% | 21% | 1% | 24% | i | -2% | . | .
S=C(NCCN1CCOCC1)N/N=C/c1c2ccccc2cc2ccccc12 | ? | . | 1% | -16% | -29% | -14% | . | .
Cc1ccc(N=Nc2cc(C)ccc2N)cc1 | -9% | i | -7% | 232% | i | 3.2µM* | 3.1µM* | ?
CCOc1cc(CNC(C)(C)C)ccc1OCC(=O)Nc1cccc(C(F)(F)F)c1 | -10% | 43%[1.15 µM] | -2% | 6.6µM* | -20% | ? | 3.1µM* | 17%
O=C(NCCCN1CCCC1=O)c1ccccc1NS(=O)(=O)c1ccc(F)cc1 | -4% | 40% | 0% | 1% | -11% | 13% | . | .
Cc1nn(C)cc1CN(C)Cc1ccc(OCC(O)CN2CCCCC2)cc1 (stereo unspecified) | -9% | ? | 1% | ? | -19% | ? | . | .
CSc1nc2cc(Oc3cccc(Cl)c3Cl)c(Cl)cc2[nH]1 | -21% | 12µM* | . | 6.7µM* | -12% | 7.9µM* | ? | 26%
O=C(N/N=C(/c1ccccc1)c1ccncc1)c1ccc2c(c1)OCO2 | 29% | -43% | -2% | -1% | i | -13% | . | .
Cc1cccc(CN2CCN(CC(=O)NCCCN3CCN(c4ccc(F)cc4)CC3)C2=O)c1 | . | . | 1% | ? | . | 5.6µM* | 22µM* | ?
CCC(=O)c1ccc(OCC(=O)NCCC2=CCCCC2)c(OC)c1 | . | -5% | -34% | 15% | . | -19% | . | .
